# Measurements reported in PubChem BioAssay (NCATS).
# Values without a mark were called inactive. Records with an inconclusive call do not appear. The source made the active and inactive calls. Unless noted, the call rests on the fitted dose curve; in most records, active means well fitted curve in either direction with a large enough effect (not every such curve was filed as active); inconclusive means small, poorly fitted or top-dose-only effect, or another doubt; inactive means flat fitted curve, though single readings scatter.
# Assays:
# [1] = target: Lysosomal acid glucosylceramidase (Homo sapiens) (UniProt P04062); test: Glucocerebrosidase-p2 (AID 348; in the data active means potency below about 10 µM; further: potency means the concentration at half of the fitted maximal effect); details: purified GBA, blue fluorogenic substrate, 40 min
# In short: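 Normal human glucocerebrosidase (0.2 nM) with blue fluorogenic substrate (80 uM final) in citrate/phosphate pH 5.9 with 10mM sodium taurocholate, 0.01% tween-20; 40 min RT, NaOH/glycine stop; fluorescence Ex 365/Em 440; AC50 from a titration from 0.6 nM upwards.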
# [2] = AP1 Signaling Pathway (AID 357); details: ME-180 AP-1-bla reporter, EGF-induced, beta-lactamase ratio, 5 h; at 7.69 µM (top of the series) unless noted;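 further: ME-180 reporter cells stimulated with EGF at its EC50 level; on the % scale 0 is the no-effect control and ±100 the full control effect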
# In short: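 Titration-series screen for positive or negative modulators of EC50 EGF-induced signaling in ME-180 cells carrying an AP-1-driven beta-lactamase reporter. After 5 hours at 37 degrees Celsius, CCF4 460nm/530nm emission ratio gave %Activity; AC50 values derived.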
# [3] = target: Cytochrome P450 1A2 (Homo sapiens) (UniProt P05177); test: p450-cyp1a2 (AID 410; calls by dose curve; further: potency means the concentration at half of the fitted maximal effect;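 on activity change, negative = inhibition: -100% = full effect of reference inhibitor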); details: recombinant CYP1A2, luciferin-ME demethylation, luminescence; series mostly up to 57 µM
# In short: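 Luminescent demethylation readout: Luciferin-ME (100uM, equal to Km) turned over by 20nM CYP1A2 for 60 min at room temperature after NADPH regeneration addition, following 10 min compound preincubation. Normalization used 57 uM furafylline as full inhibition.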
# [4] = NFAT Signaling Pathway (AID 444); details: Jurkat NFAT-bla M1, carbachol, beta-lactamase ratio, 5 h; at 7.69 µM (top of the series) unless noted;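 further: carbachol stimulus at about its EC50 of 1 µM final; on the % scale 0 is the no-effect control and ±100 the full control effect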
# In short: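 Jurkat cells with NFAT-driven β-lactamase reporter and co-expressed M1 receptor, stimulated with carbachol (final 1 uM, ~EC50), compound titration, 5 h at 37 °C. CCF4 loaded 1 h at RT; 460/530 nm ratio gave %activity and AC50.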
# [5] = Stat Signaling Pathway (AID 446); details: ME-180 (cervical carcinoma) SIE beta-lactamase reporter, IL-6 stimulated, 5 h; at 7.69 µM (top of the series) unless noted;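 further: ME-180 cervical cancer cells given 40 pM IL-6 alongside compound; SIE-controlled beta-lactamase reporter measured as 460/530 nm FRET emission ratio; on the % scale 0 is the no-effect control and ±100 the full control effect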
# In short: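 Emission at 460 and 530 nm (excitation 405 nm) reports SIE-controlled beta-lactamase in ME-180 cells. Cells received compound with 40 pM IL-6 for 5 hrs at 37 C; data scaled between 300 pM IL-6 and 125 nM JAK-inhibitor controls.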
# [6] = target: Glucocorticoid receptor (Homo sapiens) (UniProt P04150); test: GR-EFC Redistribution (AID 451; calls by dose curve; further: potency means the concentration at half of the fitted maximal effect); details: CHO-K1 GR-EFC translocation, beta-gal luminescence, 2 h
# In short: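 CHO-K1 cells expressing nuclear EA and GR-ED fragments of b-gal; compounds titrated up to 46 uM final, 2 h at 37 C. GR nuclear translocation read as complemented b-gal luminescence after 1 h RT detection.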
# [7] = target: Mitogen-activated protein kinase 10 (Mus musculus) (UniProt Q61831); test: JNK3 AlphaScreen Assay (AID 530); details: JNK3 lysate, c-Jun phosphorylation; series mostly up to 57.1 µM;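 further: kinase came from lysate of stimulated human HepG2 cells; signal reports phosphorylation of biotinylated GST-cJun 1-79 at Ser73 with 10 µM ATP; on the % scale 0 is the no-effect control and ±100 the full control effect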
# In short: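 Activity was read by AlphaScreen after JNK3-containing HepG2 lysate (cytokine pre-activated) phosphorylated biotinylated GST-cJun with 10 uM ATP at room temperature. Phospho-Ser73 cJun antibody with Protein-A acceptor beads provided detection.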
# [8] = target: 3',5'-cyclic-AMP phosphodiesterase 4B (Homo sapiens) (UniProt Q07343); test: qHTS Assay for Inhibitors of PDE-IV (AID 607; active means well fitted activation curve with a large enough effect in the main read-out, with a control signal flat, not every such curve was filed as active; further: % of control where 0% means no effect); details: HEK293 ACTOne CNG channel cells, membrane potential fluorescence; series mostly up to 22.9 µM
# In short: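 The readout is membrane depolarisation from a cAMP-sensing CNG channel, detected with a potential dye at ex 535/em 590. Cells were HEK293-derived (endogenous PDE-IV) at 1000 cells/well, titrated up to 22.9 uM final.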
# [9] = Primary qHTS for small molecule stabilizers of the endoplasmic reticulum resident proteome: Secreted ER Calcium Modulated Protein (SERCaMP) assay (AID 1508630; active means well fitted curve in the direction sought with a large enough effect; an effect the other way counts as inactive or inconclusive; further: on the % scale 0 is the no-effect control and ±100 the full control effect); details: SH-SY5Y GLuc-SERCaMP (Gaussia luciferase released on ER calcium loss) secretion, thapsigargin, luminescence; series mostly up to 38.4 µM
# In short: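 The SH-SY5Y reporter protocol was run at 3 concentrations up to 38.3 uM (primary) or 11 concentrations (follow-up): 16 h compound, 100 nM thapsigargin for 4 h, then extracellular luciferase luminescence.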
# [10] = target: Cytochrome P450 3A4 (Homo sapiens) (UniProt P08684); test: qHTS Assay for Inhibitors and Substrates of Cytochrome P450 3A4 (AID 884; active means well fitted curve in the direction sought with a large enough effect; an effect the other way counts as inactive or inconclusive; further: on the % scale 0 is the no-effect control and ±100 the full control effect; nearly all actives have a fitted effect of over 50% in size); details: recombinant CYP3A4, Luciferin-PPXE luminescence; series mostly up to 57.1 µM
# In short: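 Luminescent readout of luciferin produced by CYP3A4 (20 nM) dealkylation of Luciferin-PPXE, 25 uM (its KM). NADPH-driven reaction ran 60 min at RT after 10 min compound preincubation; data scaled to 57 uM ketoconazole as 100% inhibition.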
# [11] = target: Cytochrome P450 3A4 (Homo sapiens) (UniProt P08684); test: qHTS Assay for Activators of Cytochrome P450 3A4 (AID 885; active means well fitted curve in the direction sought with a large enough effect; an effect the other way counts as inactive or inconclusive; further: nearly all actives have a fitted effect of over 65% in size; further: potency means the concentration at half of the fitted maximal effect); details: recombinant CYP3A4, Luciferin-PPXE luminescence, 60 min; series mostly up to 57.1 µM
# In short: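 Activators are scored by enhanced luminescence from CYP3A4 conversion of luciferin-PPXE (25uM, equal to KM) to luciferin, after 60 min at RT with an NADPH-regenerating system.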
# Cytochrome P450 1A2 (Homo sapiens), sequence (P05177 whole entry, looked up): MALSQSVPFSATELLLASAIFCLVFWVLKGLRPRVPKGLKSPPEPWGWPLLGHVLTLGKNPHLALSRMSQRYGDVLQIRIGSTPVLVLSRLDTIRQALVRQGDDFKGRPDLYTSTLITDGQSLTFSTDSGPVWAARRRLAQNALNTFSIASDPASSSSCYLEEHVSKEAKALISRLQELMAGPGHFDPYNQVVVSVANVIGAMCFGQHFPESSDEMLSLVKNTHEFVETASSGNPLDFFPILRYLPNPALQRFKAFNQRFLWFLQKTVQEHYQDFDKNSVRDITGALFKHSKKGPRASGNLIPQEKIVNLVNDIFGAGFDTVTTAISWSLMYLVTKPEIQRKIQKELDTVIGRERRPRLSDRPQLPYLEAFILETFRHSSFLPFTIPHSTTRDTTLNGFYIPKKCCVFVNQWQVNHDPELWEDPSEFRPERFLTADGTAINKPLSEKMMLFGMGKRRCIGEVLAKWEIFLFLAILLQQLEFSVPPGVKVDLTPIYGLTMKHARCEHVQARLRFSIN
# 3',5'-cyclic-AMP phosphodiesterase 4B (Homo sapiens), sequence (Q07343 whole entry, looked up): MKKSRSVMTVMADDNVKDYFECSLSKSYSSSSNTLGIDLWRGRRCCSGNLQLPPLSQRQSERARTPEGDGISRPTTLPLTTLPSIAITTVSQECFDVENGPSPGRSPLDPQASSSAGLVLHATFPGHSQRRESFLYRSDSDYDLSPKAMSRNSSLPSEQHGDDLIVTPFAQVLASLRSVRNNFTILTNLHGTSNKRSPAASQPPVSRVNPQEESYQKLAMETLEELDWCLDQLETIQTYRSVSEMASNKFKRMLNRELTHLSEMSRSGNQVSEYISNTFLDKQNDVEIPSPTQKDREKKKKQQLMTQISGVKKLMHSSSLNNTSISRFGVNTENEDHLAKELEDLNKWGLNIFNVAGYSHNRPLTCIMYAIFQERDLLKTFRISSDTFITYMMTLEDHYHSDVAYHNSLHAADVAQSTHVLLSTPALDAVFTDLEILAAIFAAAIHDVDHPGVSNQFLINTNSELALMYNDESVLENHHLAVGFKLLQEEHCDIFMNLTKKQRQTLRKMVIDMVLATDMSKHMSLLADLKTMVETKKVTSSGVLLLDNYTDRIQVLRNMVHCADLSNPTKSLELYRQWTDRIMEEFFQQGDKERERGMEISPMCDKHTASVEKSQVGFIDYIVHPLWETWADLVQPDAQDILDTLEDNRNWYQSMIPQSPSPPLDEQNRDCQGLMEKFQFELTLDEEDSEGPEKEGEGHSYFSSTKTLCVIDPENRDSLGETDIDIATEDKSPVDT
# Cytochrome P450 3A4 (Homo sapiens), sequence (P08684 whole entry, looked up): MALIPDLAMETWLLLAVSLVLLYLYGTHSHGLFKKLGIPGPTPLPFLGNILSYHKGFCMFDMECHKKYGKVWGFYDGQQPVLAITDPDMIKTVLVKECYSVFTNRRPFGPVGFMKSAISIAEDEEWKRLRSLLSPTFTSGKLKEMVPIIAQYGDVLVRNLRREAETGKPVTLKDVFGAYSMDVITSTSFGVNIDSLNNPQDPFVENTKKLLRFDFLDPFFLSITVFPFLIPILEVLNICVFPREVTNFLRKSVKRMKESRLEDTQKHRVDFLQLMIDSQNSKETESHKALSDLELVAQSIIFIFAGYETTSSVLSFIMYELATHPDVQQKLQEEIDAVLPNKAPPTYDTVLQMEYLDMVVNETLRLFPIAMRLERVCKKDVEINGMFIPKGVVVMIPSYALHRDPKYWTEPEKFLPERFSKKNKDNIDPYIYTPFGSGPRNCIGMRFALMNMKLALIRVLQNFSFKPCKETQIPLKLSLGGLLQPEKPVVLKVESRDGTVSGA
# Lysosomal acid glucosylceramidase (Homo sapiens), sequence (P04062 whole entry, looked up): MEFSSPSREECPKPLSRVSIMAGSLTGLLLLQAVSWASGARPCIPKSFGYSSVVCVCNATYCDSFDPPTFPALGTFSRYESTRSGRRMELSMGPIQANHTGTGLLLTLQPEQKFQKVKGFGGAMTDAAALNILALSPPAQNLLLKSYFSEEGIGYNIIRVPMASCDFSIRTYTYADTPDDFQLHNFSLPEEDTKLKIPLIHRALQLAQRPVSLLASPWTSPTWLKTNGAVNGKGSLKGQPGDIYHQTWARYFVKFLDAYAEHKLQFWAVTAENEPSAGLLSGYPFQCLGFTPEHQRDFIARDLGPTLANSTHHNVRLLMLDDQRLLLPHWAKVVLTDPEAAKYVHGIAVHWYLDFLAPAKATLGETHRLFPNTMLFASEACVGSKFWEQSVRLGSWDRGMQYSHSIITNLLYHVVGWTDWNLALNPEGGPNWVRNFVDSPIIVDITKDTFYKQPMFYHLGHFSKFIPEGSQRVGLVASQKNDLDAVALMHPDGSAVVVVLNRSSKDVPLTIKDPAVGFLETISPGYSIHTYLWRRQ
# Glucocorticoid receptor (Homo sapiens), sequence (P04150 whole entry, looked up, the tested form may be a part): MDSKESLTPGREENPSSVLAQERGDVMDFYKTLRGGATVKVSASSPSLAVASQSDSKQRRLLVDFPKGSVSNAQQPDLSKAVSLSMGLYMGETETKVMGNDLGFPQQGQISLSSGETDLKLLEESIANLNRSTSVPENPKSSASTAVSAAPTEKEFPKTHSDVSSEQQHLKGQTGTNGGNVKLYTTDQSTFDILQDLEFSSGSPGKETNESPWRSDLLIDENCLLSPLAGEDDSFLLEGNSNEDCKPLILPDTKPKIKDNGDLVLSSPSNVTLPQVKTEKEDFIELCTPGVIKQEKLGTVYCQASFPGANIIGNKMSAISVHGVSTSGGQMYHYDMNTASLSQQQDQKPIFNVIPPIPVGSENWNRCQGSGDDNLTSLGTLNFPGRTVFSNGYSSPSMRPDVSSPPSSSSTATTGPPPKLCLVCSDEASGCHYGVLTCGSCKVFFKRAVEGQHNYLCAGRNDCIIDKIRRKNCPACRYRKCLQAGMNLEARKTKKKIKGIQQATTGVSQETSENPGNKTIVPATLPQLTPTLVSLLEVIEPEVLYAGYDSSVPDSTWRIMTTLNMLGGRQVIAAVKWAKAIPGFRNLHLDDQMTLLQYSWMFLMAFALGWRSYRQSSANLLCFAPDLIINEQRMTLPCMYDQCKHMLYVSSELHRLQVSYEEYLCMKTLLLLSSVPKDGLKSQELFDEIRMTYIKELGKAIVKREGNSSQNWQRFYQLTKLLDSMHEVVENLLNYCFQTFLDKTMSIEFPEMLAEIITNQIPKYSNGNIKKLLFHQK
SMILES,Potency [1] [µM],"activity change, negative = inhibition [2] [%]",Potency [3],"activity change, negative = inhibition [4] [%]","activity, negative = inhibition [5] [%]",Potency [6] [µM],Potency [7],Potency [8],outcome [9],Potency [10],Potency [11]
CC(=O)N1CCC2(CC1)CCN(c1ccc(-c3ccccc3)cc1)CC2,> 11.4,47.5,10 µM (active),-28,-16.9,> 46,inactive,inactive,inactive,–,–
O=C(c1cccc(F)c1)N1CCC2(CC1)CN(c1ccc(-c3ccccc3)cc1)C2,> 11.4,9.76,inactive,-5.75,-20.4,> 46,inactive,inactive,inactive,inactive,2.51 µM (active)
COc1ccc(C(=O)N2CCC3(CCCN(c4ncccn4)C3)CC2)cc1,> 11.4,0.224,20 µM (active),13.8,-4.23,> 46,inactive,inactive,inactive,–,inactive
CC(C)NC(=O)N1CCCC2(CCN(C(=O)c3cccn3C)CC2)C1,> 11.4,4.84,inactive,-17.7,14.5,> 46,inactive,inactive,inactive,–,inactive
